From PubChem BioAssay
Activity calls are given as the source filed them.

test: change in splice reporter luminescence, either direction, cell-based, HEK293, spliceosome inhibition project, primary screen (AID 1101); conditions: HEK293 splicing luciferase reporter, 24 h, higher = more signal, called active from +8 up or from −8 down;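 further: HEK293 cells carrying a splicing-competent luciferase reporter gene; test concentration not given here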

z-score, inactive:
COc1cc(NN2C(C(O)c3ccc(I)cc3)C=CC3C(=O)N(c4ccccc4)C(=O)C32)cc(OC)c1OC (stereo not given) -0.329
CN(C)CCCC[C@@H]1NC(=O)[C@@H]2C[C@H](C(=O)O)[C@H](c3cccc(OCCO)c3)N2C1=O 0.0013
CN1C(=O)C2C=CC(C(O)c3cc(C(F)(F)F)cc(C(F)(F)F)c3)N(Nc3ccccc3)C2C1=O (stereo not given) 1.37
C=C(/C(=C/C[C@H](OC(=O)c1ccncc1)c1ccccc1OCCO)c1cnc2ccccc2c1)C(C)C 0.82
COC(=O)[C@@]1(Cc2ccccc2CN=[N+]=[N-])N=C(c2ccc(OCCCO)cc2)O[C@H]1c1ccccc1 0.31
C=CCC(OC(C)=O)[C@@H]1[C@@H](N(Cc2cccc3ccccc23)C(=O)c2ccc(-c3ccccc3)cc2)c2cc(OCCCO)ccc2N1C(=O)c1ccc(-c2ccccc2)cc1 (stereo not given in full) -0.698
COC(=O)[C@@]1(Cc2ccc(F)cc2)[C@H]2c3cc(C(=O)N(C)C)n(Cc4c(CO)[nH]cc(C)c4=O)c3C[C@H]2CN1C(=O)c1ccccc1 -0.73
CN(C)C(=O)[C@]1(CCS(=O)(=O)c2ccccc2)N=C(c2ccc(OCCCO)cc2)O[C@@H]1c1ccccc1 -0.621
CC(C)OC(=O)CC(=O)CC(O)c1ccc([N+](=O)[O-])cc1 (stereo not given) 0.162
CCN(CC)c1ccc(N2CC=CC34O[C@@H]5/C=C\CCC(C)OC(=O)C5[C@H]3C(=O)N(C(C)CO)[C@@H]4C2=O)cc1 (stereo not given in full) 0.0828
